A selection: hits, their analogues and other compounds. The true share with any hit is near 9.2%.
NPC1 promoter act: activators of NPC1 promoter | hit rate 2.4% among 320,000 | AID 485313 | Huh7 NPC1 promoter luciferase reporter, 24 h | Potency, µM (series often up to 9.22 µM), without a hit: top-dose activation, most hits filed as activators; also: % of control where 0% means no effect; nearly all actives have a fitted effect of over 60% in size
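In 1536-well qHTS, Huh7 cells harboring an NPC1 promoter–luciferase construct received compound for 24 h; activation was quantified by luminescence following luciferase reagent addition.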
SMN2 splice up: enhancers of SMN2 splice variant expression | HEK293 SMN2-luciferase splicing reporter, luminescence, 30-36 h | Potency, µM (top dose mostly 46.1 µM), inactives show top-dose activity change, positive = activation, usual class: activators | hit rate 2.8% among 210,000; also: % of control where 0% means no effect; nearly all actives have a fitted effect of over 55% in size
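qHTS luciferase splicing reporter: luminescence rises when SMN2 exon 7 is included in transfected HEK293 cells. Compound exposure lasted 30-36 h at 37C, with 4.5 mM final sodium butyrate as control, followed by a ONE-Glo read.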
ELG1 genotoxic: induces genotoxicity in HEK293T cells with luciferase-tagged ELG1. Potency, µM (series often up to 46 µM), for inactives: at the highest dose activity change, positive = activation, usual class: activators. HEK293T ELG1-luciferase reporter, luminescence, 16 h. hit rate 1.3% among 330,000; also: % of control where 0% means no effect; nearly all actives have a fitted effect of over 60% in size
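Cells (2,000/well) expressing the ELG1-luciferase fusion are dosed by pin tool and kept 16 hr at 37 °C, 5% CO2. Signal comes from ONE-Glo luciferase reagent after 30 min at room temperature.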
ELG1 DNA repair: inhibitors of ELG1-dependent DNA repair in HEK293T cells. HEK293T ELG1-luciferase reporter, luminescence, 16 h; DNA damage induced by 5-fluorouridine. Potency, µM (top dose mostly 46.1 µM), inactives show top-dose activity change, negative = inhibition, actives largely listed as inhibitors. hit rate 2.3% among 330,000. AID 504467; also: % is scaled to controls: 0 for no effect and ±100 for the full control effect; nearly all actives have a fitted effect of over 55% in size
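Reporter activity after DNA damage by 5-fluorouridine is monitored. Compound-treated cells incubate 16 hr at 37 °C, then ONE-Glo is added for 30 min before luminescence reading.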
Rab9 promoter act: Rab9 promoter activation; Huh7 Rab9 promoter-luciferase reporter, luminescence, 24 h; Potency, µM (highest dose often 9.22 µM), inactives show top-dose activation, negative = inhibition, actives largely listed as activators; hit rate 2.8% among 320,000; AID 485297; also: % of control where 0% means no effect; nearly all actives have a fitted effect of over 60% in size
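Huh7 cells stably carrying Rab9 promoter–luciferase reporter, plated 1500 cells/well, compound added after 2 h and incubated 24 h at 37 °C; luciferase luminescence then read after 10 min with detection reagent.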
FLuc modulator: inhibits or activates purified firefly luciferase, miR-21 counter-screen. AID 588342. hit rate 6.9% among 360,000. Potency, µM (series often up to 57.5 µM), for inactives: top-dose activity change, negative = inhibition, most hits filed as inhibitors. purified FLuc, Km substrates, luminescence inhibition;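 also: plate controls were vehicle for no effect and reference inhibitor for full effect; nearly all actives have a fitted effect of over 55% in size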
Target sequence (P08659 whole entry, looked up): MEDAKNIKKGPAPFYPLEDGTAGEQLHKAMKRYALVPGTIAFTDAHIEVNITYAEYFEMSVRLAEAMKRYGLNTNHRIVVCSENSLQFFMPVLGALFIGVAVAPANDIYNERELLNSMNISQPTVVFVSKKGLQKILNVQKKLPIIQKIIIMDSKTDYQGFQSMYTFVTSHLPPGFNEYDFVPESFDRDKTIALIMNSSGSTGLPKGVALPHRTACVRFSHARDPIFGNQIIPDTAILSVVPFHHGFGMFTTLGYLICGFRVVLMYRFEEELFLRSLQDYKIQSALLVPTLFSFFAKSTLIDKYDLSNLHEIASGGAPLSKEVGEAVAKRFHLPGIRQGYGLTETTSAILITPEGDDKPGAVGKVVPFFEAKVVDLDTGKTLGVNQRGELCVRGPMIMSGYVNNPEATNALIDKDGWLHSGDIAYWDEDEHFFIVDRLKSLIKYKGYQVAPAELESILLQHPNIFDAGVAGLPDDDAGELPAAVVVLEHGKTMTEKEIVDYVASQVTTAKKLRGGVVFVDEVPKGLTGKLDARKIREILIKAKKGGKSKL
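Biochemical qHTS of compounds, final roughly 60 µM downward over six points, against 10 nM purified firefly luciferase using Km concentrations of substrates (10 uM D-luciferin, 10 uM ATP) in Tris acetate pH 7.5 buffer; luminescence output.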
Numbers without * were called inactive; ? = inconclusive; nt = no result shown. Calls follow the shape of the dose curve; as a rule, active = well fitted curve in the direction sought with a large enough effect; inconclusive = small, poorly fitted or top-dose-only effect, or another doubt; inactive = no such curve, though single readings can be large; an effect the other way counts as inactive or inconclusive. Potency is read from the fitted curve at half-maximal effect.

SMILES | NPC1 promoter act | SMN2 splice up | ELG1 genotoxic | ELG1 DNA repair | Rab9 promoter act | FLuc modulator
CCOC(=O)CSc1nnc(-c2c[nH]c3ccccc23)o1 | 0% | nt | -3% | 20% | 0% | 19µM*
CCOC(=O)[C@@H]1[C@H]2COc3cc(OC)ccc3[C@H]2N2C(=O)N(c3ccc(C(F)(F)F)cc3)C(=O)[C@]12C | nt | nt | -9% | 23µM* | nt | nt
Cc1ccc(NC(=S)Nc2ccccn2)c(C)c1 | ? | nt | ? | ? | 2.8µM* | 8.5µM*
Cn1ncc(N=Cc2ccccc2)c1C(N)=O | -1% | nt | 2% | 13% | 12% | -1%
CCc1nnc(NC(=O)CSc2ccc(-c3ccc(-n4cccn4)cc3)nn2)s1 | ? | nt | 5.8µM* | ? | 2.5µM* | 1.2µM*
CCCCc1ncc(CN2CCC(n3nccc3NC(=O)c3ccccc3Cl)CC2)[nH]1 | 0% | nt | -7% | 10µM* | 0% | 1%
COc1ccc(NC(=O)N2CC3(CCN(C(=O)c4cnccn4)CC3)C2)cc1 | nt | -1% | nt | nt | nt | nt
CC(C)CCNc1ncnc2c1cnn2-c1cccc(Cl)c1 | nt | nt | nt | nt | nt | 17µM*
COc1ccc(/C=C/C(=O)NC(=S)Nc2ccc(S(=O)(=O)Nc3cc(C)on3)cc2)cc1 | -7% | nt | 4% | 0% | -1% | 15µM*
CNC(=O)C1CCN(Cc2cc3ccccc3n2Cc2cccc(C)c2)CC1 | nt | nt | nt | nt | nt | 2%
O=[N+]([O-])c1cccc(-c2ccc(/C=N/Nc3nc(N4CCCCC4)nc(N4CCCCC4)n3)o2)c1 | -4% | -37% | -7% | ? | 3% | -7%
COC(=O)c1ccc(CN2CCN(CC=C(C)C)C(CCO)C2)cc1 (stereo unspecified) | -1% | nt | 2% | 10% | -2% | 17µM*
Cc1ccc(C(=O)CC(=O)c2ccc(C)cc2O)cc1 | ? | nt | 5% | ? | ? | 17µM*
Nc1c(-c2ccccc2)cnc2c(-c3ccccc3)cnn12 | 0.32µM* | nt | 0.73µM* | ? | 0.11µM* | 0.24µM*
CC(C)[C@H](NC(=O)C1CCN(S(=O)(=O)c2ccccc2)CC1)C(=O)NCc1ccccc1 | 2% | nt | 10% | 17% | -3% | 0%
COc1ccc(N2CC(C(=O)N[C@@H](CC(C)C)C(=O)NC3CCCCC3)CC2=O)cc1 (stereo partly specified) | -20% | nt | 2% | 13% | 1% | -1%
CCS(=O)(=O)c1nc(S(=O)(=O)c2ccc(C)cc2)c(NCCCOC)s1 | nt | 8% | nt | nt | nt | 0%
COc1ccc(-c2nc(SCC(=O)Nc3cccc(C(C)=O)c3)n[nH]2)cc1 | nt | nt | nt | nt | nt | 6.7µM*
O=C(NCc1ccc(F)cc1)c1cc2c(s1)CS(=O)(=O)C2 | -4% | nt | 2% | 0% | -5% | -2%
Cc1ccc(CN2CCN(CC(=O)N/N=C/c3ccccc3F)CC2)cc1 | 6% | nt | ? | ? | ? | 1.7µM*
COc1ccc(/C=N/NC(=O)c2cccnc2)cc1COc1ccc([N+](=O)[O-])c(C)c1 | -21% | nt | -5% | 15µM* | -20% | -19%
CCc1cccc(NC(=O)c2ccc3c(=O)n4c(nc3c2)CCCCC4)c1 | ? | nt | -8% | -19% | 23% | 13µM*
COc1cc(OC)c(N(C)S(=O)(=O)c2cccc(C(=O)Nc3nnc(C4CC4)s3)c2)cc1Cl | -4% | nt | -2% | -16% | 1% | -1%
COc1ccc(C(=O)Nc2nc(-c3nnn(-c4ccc(C(C)C)cc4)c3C)ns2)cc1 | nt | nt | nt | nt | nt | -3%
COc1ccc(OC)c(/C=C/C(=O)OCC(=O)N2CCCC2)c1 | -2% | nt | 4% | 1% | -3% | -1%
SMILES | NPC1 promoter act | SMN2 splice up | ELG1 genotoxic | ELG1 DNA repair | Rab9 promoter act | FLuc modulator
CCOC(=O)c1sc(NC(=O)c2ccc(C)s2)cc1C | ? | 22µM* | 18% | ? | 1.1µM* | 0.85µM*
COc1cc2cc(C(=O)N/N=C/c3ccccc3Cl)[nH]c2cc1OC | -4% | nt | -5% | ? | -3% | 17µM*
O=C(c1cc(-c2ccccc2)on1)N1CCCc2ccccc21 | 13% | nt | ? | ? | ? | 24µM*
Nc1ccc(-c2nc3ccc(C(=O)O)cc3s2)cc1 | -39% | nt | ? | ? | -43% | 0.21µM*
CC(=O)Nc1ccc2c(c1)C(=O)c1ccccc1C2=O | 1.6µM* | 13µM* | ? | ? | 0.71µM* | 4.8µM*
CCCCN(C)C(=O)C(Cc1ccccc1)NS(=O)(=O)c1ccc2c(c1)c(=O)n(C)c(=O)n2C (stereo unspecified) | -3% | 13% | -15% | 15µM* | -8% | -6%
O=C(NCCCN1CCN(c2ccccc2F)CC1)C1COc2ccccc2C1 (stereo unspecified) | nt | nt | nt | nt | nt | -4%
CCc1c(C)nc2cc(-c3cc(OC)cc(OC)c3)nn2c1N1CCCC1 | -2% | -6% | -14% | ? | -21% | -4%
COc1ccc(C)cc1NC(=O)c1cc2ccccc2o1 | 5% | 17% | 7% | ? | -1% | 15µM*
CCC(C)c1ccc(OCC(=O)Nc2cccc(-c3nc4ncccc4o3)c2)cc1 (stereo unspecified) | nt | 3% | nt | nt | nt | 7.6µM*
COc1cccc(C(c2sc3nc(C)nn3c2O)N2CCN(c3ccccc3F)CC2)c1 (stereo unspecified) | -4% | 16% | -6% | -8% | -3% | 0%
COc1cc(Cl)c(C)cc1NC(=O)c1ccc2c(c1)OCO2 | ? | nt | 6% | ? | ? | -17%
Cn1c(SCC(=O)c2ccc(F)cc2)nnc1-c1ccccc1Br | nt | -7% | nt | nt | nt | ?
Oc1ccc(Br)cc1-c1nc2cnccn2c1NC1CCCC1 | 0% | ? | -8% | 23µM* | -2% | 5%
Cc1cccc(/C=C(\C#N)C(=O)Nc2ccccn2)c1 | -1% | nt | 2% | 9% | 1% | ?
Cc1ccc(-n2ncc3c(N(CCO)Cc4ccccc4)ncnc32)cc1 | nt | nt | nt | nt | nt | 11µM*
C/C(=N/Nc1ccccc1C(=O)O)c1cccs1 | ? | nt | ? | ? | 3.5µM* | 19µM*
COc1cc(/C=C2/C(=N)N3C(SC)=NSC3=NC2=O)ccc1OC(=O)c1ccco1 | ? | nt | ? | ? | ? | 27µM*
O=C(NNc1ncnc2c1cnn2-c1ccccc1)c1cccs1 | -2% | 0% | 14% | 9% | 1% | ?
O=C(COc1ccc2ccccc2c1)NNC(=O)c1ccccc1 | 0% | nt | -3% | -1% | -3% | -1%
CCNC(=O)/C(C#N)=C/c1c(N2CCN(Cc3ccc4c(c3)OCO4)CC2)nc2c(C)cccn2c1=O | 0% | -17% | -5% | 21µM* | 2% | 5%
O=C(Nc1ccc(OCC(=O)N2CCOCC2)cc1)c1cccc(Cl)c1 | 25% | nt | 3% | ? | 29% | 7.6µM*

Screening results as filed in PubChem BioAssay.
